High-throughput results deposited in PubChem BioAssay by The Scripps Research Institute Molecular Screening Center.
DAX1 inh-1 – DAX1 (NR0B1) inhibitors, primary screen, cell-based, HEK293, Gal4-DAX1, luciferase luminescence | HEK293 Gal4-DAX1 luciferase reporter | AID 504766, 2011 | hit rate 0.99% among 340,000 | inhibition, % at 6.75 µM;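 active = inhibition above the mean over all tested compounds plus 3 SD, cut at about 4.2% in these data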;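 note: 0% = DAX1-transfected cells with DMSO and 100% = empty-vector control cells with DMSO; inhibition shows as a rise in luminescence from relieved DAX1 repression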
Target sequence (P51843 207-470 limits assumed): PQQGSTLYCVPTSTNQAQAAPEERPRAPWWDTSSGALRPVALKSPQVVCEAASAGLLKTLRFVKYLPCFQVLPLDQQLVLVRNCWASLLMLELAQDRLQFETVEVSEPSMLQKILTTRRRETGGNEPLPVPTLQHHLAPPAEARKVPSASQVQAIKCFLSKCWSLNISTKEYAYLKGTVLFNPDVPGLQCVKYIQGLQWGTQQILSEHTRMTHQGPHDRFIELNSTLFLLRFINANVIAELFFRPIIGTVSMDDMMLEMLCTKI
hgDAF12 agonist – H. glycines DAF-12 receptor agonists, primary screen, cell-based, luminescence, HEK293, GAL4 fusion, UAS-luciferase; hit rate 1.8% among 370,000; HEK293 GAL4-hgDAF12 UAS-luciferase reporter, agonist luminescence; normalized to butyrate control; Nuclear hormone receptor DAF-12 (Heterodera glycines), GAL4 fusion; activation, % at 6.8 µM;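 active = activation above a cutoff set at the mean of all screened compounds plus 3 SD, cut at about 10% in these data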;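 note: 0% = DMSO wells and 100% = sodium butyrate wells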
DAX1 inh-2 – DAX1 (NR0B1) inhibitors on StAR promoter, primary screen, cell-based, luminescence, SF-1 (NR5A1), full-length DAX-1 | HEK293T StAR-luciferase reporter, SF-1/DAX-1 repression relief | hit rate 1.1% among 370,000 | AID 652010, 2013 | inhibition, % at 6.8 µM;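 active = inhibition above the mean over all tested compounds plus 3 SD, cut at about 3.6% in these data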;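 note: 0% = DAX-1 cells with DMSO and 100% = cells lacking DAX-1 with DMSO; higher inhibition means more luminescence from relief of DAX-1 repression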
hcDAF12 agonist – H. contortus DAF-12 nuclear receptor activators, primary screen, cell-based, luminescence, HEK293, lit1-tk-luc reporter. hit rate 1.4% among 370,000. HEK293 hcDAF-12 lit1-tk-luc reporter; 0% DMSO, 100% Δ7-dafachronic acid. activation, % at 6.8 µM. AID 652067, 2013;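 active = activation above the mean of all tested compounds plus 3 SD, cut at about 5.5% in these data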;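 note: 100% = response to 3 µM Δ7-dafachronic acid high control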
ssDAF-12 act – S. stercoralis DAF-12 nuclear receptor activators, primary screen, cell-based, luminescence, HEK293, GRIP1 co-expression, lit1-tk-luc; AID 652126, 2013; HEK293 ssDAF-12/GRIP1 lit1-tk-luc reporter; % of 3 µM dafachronic acid response; activation, % at 6.8 µM; hit rate 1% among 370,000;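 active = activation above the mean over all tested compounds plus 3 SD, cut at about 0.9% in these data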;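 note: 0% = DMSO-only wells and 100% = 3 µM delta7-dafachronic acid wells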
LXRb hcDAF ctr – LXR agonists, Gal4 luciferase reporter, confirmation, counter-screen for hcDAF-12 agonist project, cell-based, luminescence, HEK293, H. contortus campaign | shares compounds with hcDAF12 agonist | HEK293 Gal4-LXR tk-luc reporter, 24 h; normalized: DMSO 0%, positive control 100% | activation, % at 6.8 µM | 3,400 tested, under 10 active | AID 743027, 2013;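 active = mean percent activation of the reporter above a cutoff set as the average over tested compounds plus their standard deviation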
Target sequence (P55055 whole entry, looked up, the tested form may be a part): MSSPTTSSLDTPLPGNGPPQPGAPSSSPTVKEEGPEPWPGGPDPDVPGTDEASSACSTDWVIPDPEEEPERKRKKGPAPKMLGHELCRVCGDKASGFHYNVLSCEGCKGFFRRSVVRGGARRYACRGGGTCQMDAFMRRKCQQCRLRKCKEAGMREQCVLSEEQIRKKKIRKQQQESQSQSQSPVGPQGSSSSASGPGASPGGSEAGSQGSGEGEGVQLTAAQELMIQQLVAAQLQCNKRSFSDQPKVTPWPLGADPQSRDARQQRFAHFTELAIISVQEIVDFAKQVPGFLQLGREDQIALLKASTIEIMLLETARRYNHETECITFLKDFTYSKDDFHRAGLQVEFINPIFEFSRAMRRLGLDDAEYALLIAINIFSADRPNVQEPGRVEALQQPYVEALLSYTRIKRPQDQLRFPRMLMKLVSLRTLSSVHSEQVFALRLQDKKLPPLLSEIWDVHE
hcDAF12 conf – H. contortus DAF-12 receptor agonists, confirmation, cell-based, luminescence, HEK293, lit1-tk-luc, triplicate; shares compounds with hcDAF12 agonist; activation, % at 6.8 µM; HEK293 hcDAF-12 lit1-tk-luc reporter; % of Δ7-dafachronic acid response; hit rate 61% among 3,400;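 active = mean activation across triplicate tests above the threshold derived from the earlier primary screen, cut at about 5.5% in these data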;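 note: 0% = DMSO only wells and 100% = 3 µM Δ7-dafachronic acid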
hgDAF12 conf – H. glycines DAF-12 receptor agonists, confirmation, cell-based, luminescence, HEK293, GAL4-LBD fusion | AID 743050, 2013 | hit rate 80% among 3,300 | HEK293 GAL4-hgDAF12 luciferase reporter, agonist mode; percent of butyrate response | activation, % at 6.8 µM | shares compounds with hgDAF12 agonist;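 active = mean activation over triplicate wells above the hit cutoff derived from the earlier primary screen, cut at about 11% in these data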;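 note: 0% = DMSO low control and 100% = 2 mM sodium butyrate high control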
LXR ag 2 – LXR agonists, Gal4 luciferase reporter, confirmation, counter-screen for hgDAF-12 agonist project, cell-based, luminescence, HEK293, H. glycines campaign; 24 h; 3,300 tested, under 10 active; activation, % at 6.8 µM; shares compounds with hgDAF12 agonist;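 active = mean activation of the triplicate above a set limit carried over from the primary screen, none filed active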
Starred values were filed as active, the others as inactive; x = no result shown. Only some compounds are listed: those with a hit (about 4.1% of all), similar ones and a draw of the others.

SMILES | DAX1 inh-1 | hgDAF12 agonist | DAX1 inh-2 | hcDAF12 agonist | ssDAF-12 act | LXRb hcDAF ctr | hcDAF12 conf | hgDAF12 conf | LXR ag 2
O=C(NC(=S)Nc1cnc2ccccc2c1)c1ccccc1 | 5.9* | 21* | 4.2* | 7.4* | 1.9* | 1 | 6.6* | 13* | 1
COc1ccc(C(=O)Nc2ccc3ccccc3c2)c(OC)c1 | 5.8* | 15* | 3 | 16* | 3.7* | 2 | 15* | 26* | 1
COc1cc(OC)cc(-c2nc3ccccc3s2)c1 | 2 | 17* | 1 | 8.6* | 1 | 1 | 13* | 15* | 1
Cc1ccc(C(=O)Nc2nc3c(s2)CCCC3)o1 | 2 | 13* | 3.8* | 11* | 0 | 2 | 7.0* | 16* | 1
Cc1ccc2nc(-c3ccccc3)c(Cc3cccc(F)c3)n2c1 | x | 14* | 2 | 8.7* | 1 | 0 | 5 | 4 | 0
Cc1ccc(NC(=O)c2ccc3ccccc3n2)nc1 | 3 | 16* | 3.8* | 16* | 3.5* | 2 | 17* | 20* | 1
COc1cc(/C=N/Nc2nncc3ccccc23)cc(OC)c1OC | 1 | 8 | 1 | 0 | -1 | x | x | x | x
O=C(Nc1ccc2ccccc2c1)c1ccccc1F | 1 | 19* | 2 | 14* | 1.6* | 2 | 9.3* | 23* | 1
COc1ccc(C(=O)O/N=C(\N)c2ccccc2)cc1 | 1 | 14* | 3 | 8.7* | 1.9* | 2 | 6.7* | 18* | 1
Cc1cc(C(=O)COC(=O)c2ccc(O)cc2)c(C)n1CC(F)(F)F | 2 | 15* | 4.2* | 8.9* | 1 | 1 | 7.3* | 18* | 1
Cc1ccccc1NC(=O)c1cc2ccccc2o1 | 3 | 14* | 2 | 7.7* | 0 | 1 | 9.2* | 16* | 1
O=C(NCCc1ccc(Cl)cc1)c1n[nH]c2ccccc12 | 1 | 7 | 1 | -1 | -1 | x | x | x | x
Nc1nc(Nc2ccccc2)nc2ccccc12 | 0 | 15* | 3.6* | 9.9* | 1.7* | 1 | 5 | 16* | 1
O=C(O)c1ccc(-c2noc(-c3cccc(Cl)c3)n2)cc1 | 0 | 1 | 0 | 0 | -1 | x | x | x | x
CCOC(=O)c1ccc2[nH]c(C)c(C)c2c1 | 0 | 7 | 2 | 1 | -1 | x | x | x | x
O=C(CSc1nnc(-c2ccco2)n1-c1ccc(Cl)cc1)Nc1cccc2ccccc12 | x | -3 | 0 | -1 | -1 | x | x | x | x
O=C(/C=C/Nc1ccc(F)c(F)c1)c1cccs1 | 4 | 15* | 3 | 16* | 1 | 2 | 15* | 23* | 1
Cc1ccc(OCC(=O)N2CCN(c3nnc(-c4ccccc4)c4ccccc34)CC2)cc1 | -4 | -5 | -2 | -3 | -2 | x | x | x | x
CCN(CC)c1ccc(C(=O)Nc2cccc(F)c2)cc1 | 1 | 15* | 2 | 7.2* | 0 | 1 | 4 | 19* | 1
CCOc1ccc(NC(=O)c2nsc(Cl)c2Cl)cc1 | 4 | 18* | 4.4* | 7.2* | 0.9* | 1 | 6.6* | 18* | 1
COc1ccc(OC)c(NC(=O)c2ccccc2N(Cc2ccccc2)C(=O)C(C)Cl)c1 (stereo not drawn) | x | -1 | -1 | -2 | -1 | x | x | x | x
NC(=O)c1sc2nc(-c3ccco3)ccc2c1N | 0 | 3 | 1 | 0 | -1 | x | x | x | x
Cc1c(NC(=O)COC(=O)c2ccccc2Cl)c(=O)n(-c2ccccc2)n1C | 0 | 2 | -1 | -2 | -1 | x | x | x | x
Cc1occc1C(=O)Nc1cccc2ccccc12 | 4 | 17* | 3.8* | 6.7* | 1.1* | 1 | 5.9* | 21* | 1
C(=CCSc1ccccn1)CSc1ccccn1 | x | 9 | 3 | 5 | 0 | x | x | x | x
SMILES | DAX1 inh-1 | hgDAF12 agonist | DAX1 inh-2 | hcDAF12 agonist | ssDAF-12 act | LXRb hcDAF ctr | hcDAF12 conf | hgDAF12 conf | LXR ag 2
CCNC(=S)NNC(=O)CSc1nc2ccccc2c(=O)n1-c1ccc(Cl)cc1 | x | 5 | -1 | -1 | -1 | x | x | x | x
O=C(Nc1ccccc1)C(=O)c1c[nH]c2ccccc12 | 3 | 15* | 2 | 15* | 4.4* | 2 | 17* | 25* | 1
Nc1nc(Nc2ccc(Cl)cc2)nc2ccccc12 | -1 | 14* | 2 | 14* | 2.5* | 2 | 12* | 22* | 1
O=[N+]([O-])c1ccccc1COc1ccc(Cl)c2cccnc12 | 4.8* | 15* | 3 | 9.1* | 0 | 2 | 7.8* | 16* | 1
COC(=O)CN1CCN(C(=O)c2nocc2C)CC1 | x | 1 | 1 | -1 | -2 | x | x | x | x
CC(C)(C)N1Cc2nnn(CC3CCCCC3)c2-c2ccccc2S1(=O)=O | x | -2 | -1 | -2 | 0 | x | x | x | x
C[C@@H](CCCCC1(C)OCCO1)CCC(=O)N(c1ccccc1)c1ccccc1 | x | -3 | -1 | -3 | -1 | x | x | x | x
Cn1/c(=N/N=C/c2ccccn2)sc2ccccc21 | x | 23* | 3 | 8.2* | 1 | 1 | 7.1* | 18* | 1
COC(=O)c1ccc2nc(-c3ccc(C)cc3)c(Cc3ccccc3OC)n2c1 | x | 0 | 1 | 1 | -1 | x | x | x | x
COc1ccc(CNS(=O)(=O)c2ccc3c(c2)C(C)(C)C(=O)N3C)cc1 | 0 | -1 | 0 | 0 | -1 | x | x | x | x
